Test results from the supplement of paper PMC11417369.
In all, about 25,000 sequences were measured (“ln(normalized median fluorescence intensity)”: median about 9.3, highest 2% from about 10 on). What follows is part of a selection rich in the highest values, with near analogues and random picks from the rest.

tested on: PF3D7_0420300 AP2 domain 1 (GST-tagged); assay: gcPBM binding intensity (ln(normalized median fluorescence intensity)); higher = stronger DNA binding
Summary of the method: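 Binding intensity is the highest Masliner-normalised natural-log median intensity over replicate spots in either probe orientation. To obtain it, GST-tagged P. falciparum DNA-binding domains made in E. coli were incubated for 1 h on an Agilent 4 × 180k array of primer-extended double-stranded 36-bp intergenic genomic probes plus negative controls. Detection used Alexa488 anti-GST antibody with scanning at 488 nm.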

| Sequence | gcPBM binding intensity (ln) |
| --- | --- |
| TATATATTGCCCTTCACACACACACCCATATATATA [CACACA_site2493] | 10.2 |
| ATTATCTATCGTTTTTGTACTTACACCTTAATACAA [XGTACX_site7337] | 9.58 |
| AGAGATATAAGAAAAGCACACACACCCAAAAAAAAA [CACACA_site8917] | 9.92 |
| AAAAAACACCCATACACACACACACCGATATATATA [CACACA_site5808] | 10.2 |
| TCTCATAGTAAACACACACACACACCCACATATATA [CACACA_site5034] | 10.3 |
| CCCCATATAATGAACACACACACTCCTCATAATTAA [CACACA_site628] | 10.2 |
| AAATAAATAATAAATAAATAAATAAAATACCAAATA [GTGCAC_negctrl_site620] | 9.6 |
| AAAATATAATATAATGCACACATAAAACAAAAAAAA [CACACA_site8989] | 9.74 |
| TAAAGTATTACAACCACACACACACCGATATATTAT [CACACA_site9382] | 9.99 |
| ATATATATATATATATATATAATAAAAGATCATTTA [XGTACX_negctrl_site371] | 9.09 |
| AACAAATACGGACACACACACACACTAGAAAAAAAA [CACACA_site4442] | 10.2 |
| AAAAAAATATATTCCTAATTTATGATTAAAAGGAAT [CACACA_negctrl_site751] | 8.98 |
| TTCTTAAATGTAAATGTATATGTATTAAAAAGAGAA [TGCATGCA_negctrl_site597] | 9.1 |
| TTAAAACCAAAACACAGTACATATATATATATATAT [XGTACX_site5668] | 9.4 |
| TCATTTCACAGACACACACACACAAGATATTTCCTT [CACACA_site7774] | 10 |
| AAAAAAATTGGGAAAAGTACTTGCAGCTAGCTAAAA [XGTACX_site5178] | 9.18 |
| AAAAAAAAAAAAAACACACACACAAAATAAACAAAC [CACACA_site2720] | 10.3 |
| TTAATTTTTAGAAGAACACACACATATATATTATGA [CACACA_site7969] | 9.59 |
| TATTAATACAGACACACACACACACTAATTAAAATA [CACACA_site7967] | 10.1 |
| TATACATACATACATACACACACACCGATATATATA [CACACA_site7896] | 10.1 |
| TTTTTAAAAAAAAATAGAGAGTCAAAGTATGTGGCG [CACACA_negctrl_site194] | 9.32 |
| AAAAAAAAAAAACACACACACACACTAATACATACA [CACACA_site8135] | 10.1 |
| TTAAAAAAAAAACACACACACATACCCATATATATA [CACACA_site5768] | 9.97 |

| Sequence | gcPBM binding intensity (ln) |
| --- | --- |
| CATACATACAAACACACACACACACCGATATATATA [CACACA_site8952] | 10.3 |
| ATTTATATATATCATACACACTAATATGTATATTAT [CACACA_site5816] | 9.42 |
| CATATATACTCATACACACACACACCGACACAGACA [CACACA_site5026] | 10.1 |
| AAAATTATTTAGTAAGTGCAAAAAAAAAAAAAAAAA | 8.78 |
| ATTTATACATATAAACGTACATACATATATAATATT [XGTACX_site2969] | 9.3 |
| GCAAAATAAAGAAGCACACAAAAATGAAATATATAT [CACACA_site3651] | 9.59 |
| CACATATATACACATACACACACACCCATACACCCA [CACACA_site8505] | 10.2 |
| TATGAAGAAAAGAATTGTACGATGTTTATTTTGTAT [XGTACX_site8614] | 9.22 |
| CATATAAAAATGTGCACACACACACCCATATATATT [CACACA_site1526] | 10.2 |
| AGGCTCATTTTTTTTAGTACATCAAAAAAAAAAAAA [TGCATGCA_negctrl_site591] | 8.7 |
| ATTCATCTATTTTGTAGTACTAAATATATATCTACT [XGTACX_site8790] | 9.46 |
| TATATTATGACCACCACACACCTATACACATAACAT [CACACA_site7199] | 9.62 |
| TAAACATACCTATACACACACACACGCACACGCACA [CACACA_site6372] | 10.3 |
| ATTACATAACAATATACACACTATTGATTAAAGAGA [CACACA_site5602] | 9.56 |
| AAAAAAAAAAGAAACACACACATATATATATAGAAT [CACACA_site1777] | 10.1 |
| TATATATGTATATATGGTACAGAATATTCTACATTA [XGTACX_site5077] | 9.23 |
| AATATAAAAATGTTTACACACACACGGAAATATATT [CACACA_site7226] | 10.1 |
| AAGGCAAACAAACACACACACATATATACCTATATA [CACACA_site5203] | 10 |
| ATATATATATAATAAGTGCAAAAAAAAGAAAAAAAT | 9.74 |
| CATAGATACATACACGCACACACATATATATATATA [CACACA_site13] | 9.87 |
| AAAACAAATAGACACGCACACAAAAAAAAAAAAAAA [CACACA_site801] | 9.33 |
| TTTTTTTTTACTTGTTGTACTTTTTCAAGGTATTGT [XGTACX_site7778] | 9.42 |
| TTATTACGAACTCTGCAACATATATAAATAAATAAA [CACACA_negctrl_site44] | 8.86 |

| Sequence | gcPBM binding intensity (ln) |
| --- | --- |
| CATTCAAACAAAAAAAGTACTCATCACATAATATAT [XGTACX_site1251] | 9.44 |
| AAAAAAATAAGACACACACACAAAAAAATAAAAATA [CACACA_site6357] | 10.1 |
| TATATTGCCCTTCACACACACACATATATATATATA [CACACA_site2492] | 10.3 |
| CTATAAATGAATGTTTGTACTTAATAATAAAAGAAA [XGTACX_site3170] | 9.06 |
| ATTATGCACCAACACACACACACACCCCTAAAAAAT [CACACA_site2568] | 10.3 |
| ATATATATTTTATACGCATGTAATTATTATGTGGTC [TGCATGCA_site45] | 9.29 |
| AGTATACATATATATACACACATATATATATATATA [CACACA_site300] | 9.42 |
| CGAACAAACAAATAAACACACAAAAAAAAATATATA [CACACA_site1825] | 9.61 |
| AAAAAACAAAAACACACGCACACAAAAAAAAAAAAA [CACACA_site802] | 9.82 |
| TAACCATACATACATACACACACACCCACATATATA [CACACA_site8951] | 10.1 |
| ATATAGTAAATTGGTAGTACATAAAATGATTTTATG [XGTACX_site4143] | 9.26 |
| GTAATAAGAATTATAGTGCAATGTAATACATTTATA | 9.23 |
| TAATTTTTGAAACACACACACATATATATATATATA [CACACA_site94] | 9.71 |
| AAGGATATAACATACACACACACACCCATATATATA [CACACA_site4142] | 10.3 |
| GTTTAACTGTTTTATACACACAATGTATCCAATAAA [CACACA_site5612] | 9.49 |
| ATTCTACACCCACATACACACATATATATATATATA [CACACA_site3426] | 9.84 |
| ATTAAAAGGGGGTTTACATGTGTGTGTGTAATATGG [TGCATGCA_negctrl_site293] | 10.2 |
| TACGCTCCCAGACACACACACACACCGATATAATAT [CACACA_site8098] | 10.3 |
| TTTTTCTGTTCTTTTTGTACTTAAATATATTTATTT [XGTACX_site5658] | 9.57 |
| ATAAAACAAAGACACACACACATACACAAAAAAAAA [CACACA_site7752] | 10.2 |
| AAAAAAATAAAGGATATACACACTAATTATATATAT [CACACA_site2812] | 9.64 |
| TATGTGAATATAATCACACACAATACGGAAACCCAC [CACACA_site2725] | 9.77 |
| TTTTACAAATATTACTGTACACATTTTCATATAATT [XGTACX_site17] | 9.49 |

| Sequence | gcPBM binding intensity (ln) |
| --- | --- |
| GTTTATATATTATAAAGTACATATGAATTTAATAAT [XGTACX_site3601] | 9.01 |
| TGAAAAAAGAAAAATACACACATATAATATAATATA [CACACA_site2255] | 9.7 |
| GGAAACAAAAAATATATACACACTAATCATAAAAAA [CACACA_site7890] | 9.52 |
| AACACGCGCGGACACACACACACACCCACATATATA [CACACA_site5252] | 10.4 |
| AATAATGAATACACATGTACAAAAATTTTTCTTACT [XGTACX_site1962] | 9.41 |
| AAAAAAAAAAAAAACACACACACAAGAGTATATAAA [CACACA_site6580] | 9.99 |
| TATATATATATAAACGCATGTAATTTATACACACAT [TGCATGCA_site946] | 9.41 |
| TATATATATATATATACACACACACTAATAAAAAAA [CACACA_site8426] | 10 |
| CATACACCCCAACACACACACACACCCATATATAAT [CACACA_site8097] | 10.4 |
| TATATACAAAAAATATGTACATATATATATATATAT [XGTACX_site3497] | 9.21 |
| TACTAGCAAATACATACACACACACCCATATACATA [CACACA_site9163] | 10.1 |
| AAGTAATTTGTTGACACACACACACGCATACCTATA [CACACA_site7140] | 10.2 |
| TAGATACATAAACACACACACACATACATATATACA [CACACA_site9139] | 10.3 |
| TATAAAAGGAAACACACACACATATATATATATATA [CACACA_site939] | 9.74 |
| ATGTATATGCAAACATGTACATATATAAACATATAT [XGTACX_site4159] | 9.16 |
| AATACAATTTTTAACACACACACAATAATACAGATA [CACACA_site4823] | 10.2 |
| AAAAAAAAAAAAAACACACACACACGCACATATACA [CACACA_site7288] | 10.2 |
| ATAAAATTTATATAAGCACACAAATATATATTTATA [CACACA_site9083] | 9.29 |
| AAAACACGCGGACACACACACACACGCCCACATATA [CACACA_site7105] | 10.4 |
| TACATAATACATATAACACACACAATTATACATAAA [CACACA_site9060] | 10 |
| GTATATATATATATATGTACTAATTAGTAGTTTACG [XGTACX_site6274] | 9.25 |
| GGACAACAAACAAACACACACAAAAAAAAAATAAAA [CACACA_site3791] | 9.84 |
